# Reference: paper PMC7826789 (International Journal of Molecular Sciences, 2021)
smiles,measurement,setting,value
Cc1cc(NC(=O)c2cccc(NC(=O)/C=C/CN(C)C)c2)ccc1Nc1nccc(-c2cccnc2)n1 [JNK-IN-7],Kinases covered,JNK3,JNK3
O=C(O)/C=C/C(=O)O.OCCCNc1nccc(-c2c(-c3ccc(F)cc3)nn3cc(C(F)(F)F)ccc23)n1 [GW569293E],Kinases covered,LATS1,LATS1
COc1cc(-c2cncc(-c3cnn(C4CCNCC4)c3)c2)cc(OC)c1OC [K05908],Kinases covered,LCK,LCK
COc1cc2ncnc(Nc3cccc(Cl)c3F)c2cc1O[C@H]1CC[C@H]([C@@H]2NCCNC2=O)CC1 [BI00133844],Kinases covered,LCK,LCK
same,Kinases covered,LYN,LYN
CCCCN(Cc1ccccc1)C(=O)c1ccc(S(=O)(=O)Nc2ccccc2)cc1 [TH257],Kinases covered,LIMK2,LIMK2
COc1cc2ncnc(Nc3ccc(F)c(Cl)c3)c2cc1O[C@H]1CC[C@H](N)CC1 [BIBW3133BS],Kinases covered,LOK,LOK
Nc1nccc(-c2c(-c3ccc(F)cc3)ncn2CCCN2CCOCC2)n1 [SB-216385],Kinases covered,MAP2K3,MAP2K3
